target: KIF25; assay: pooled miR-30 sensor sort-seq; sequence = guide strand; conditions: shRNA
Further: reference of the scale not given here.

Row | Sequence | sensor-assay potency score (higher = more potent)
1 | TAACTTCGCATCGCCTCCGAGG | -1.63
2 | TTGTAAACTTCCACTATGGAGA | -0.609
3 | AACCTCTGTCCGTCCATCCTTG | -0.841
4 | TAGAGTCACCGTAATTATCAGG | -1.12
5 | TATAGCTCTTTCCGCTGCCCGT | -1.1
6 | TAACACAAACATTGTACCCATC | -0.837
7 | ATTATTGTAAACTTCCACTATG | -0.786
8 | TTATTGTAAACTTCCACTATGG | -0.569
9 | ACAAACATTGTACCCATCCAAG | -1.74
10 | ATAACACAAACATTGTACCCAT | 0.237

target: KIF26A; assay: as above; conditions: shRNA

Row | Sequence | sensor-assay potency score (higher = more potent)
11 | TAGCTTGTCGAGAAGCAGGGCA | -0.503
12 | TCAAACTCATCATTGATGCTGC | 0.23
13 | ATCTCGTACACCTTGATCTCGA | -0.604
14 | TACTGGTAGACGTGCAGCGTGA | -1.25
15 | TACACCTTGATCTCGAACGGCT | -0.449
16 | TCGCTTGAGCTCCACCAGCTTC | -1.81
17 | TTGAGCTCCACCAGCTTCGTGT | -0.457
18 | TCGAAGGCAAACATCTTGGGAA | 0.12
19 | TGTGCTGCTTCTACCTTGCTGG | -0.279
20 | TCATCGATCTCGTACACCTTGA | -0.779
21 | TTCTTGGGGGACTTGAGGCTGC | -0.669
22 | TTGTCCTTGGTCTTGGAGGCGG | -1.26

target: KIF2C; assay: as above; conditions: shRNA

Row | Sequence | sensor-assay potency score (higher = more potent)
23 | TTTCTTGGCCAATTCTTGCTTA | 0.0812
24 | TTGCTGTATGATCTCCTTGAGC | -1.21
25 | TGAACCTGTAGACAACTTCATT | -1.25
26 | TTCAAAGATTGTCTGTACCAGT | -0.672
27 | TTCTGTTTCCATTTGAATCAAC | -0.604
28 | TTCTCCAAGTTCACAGTCCTTA | -0.384
29 | TTGGAGTTGACGGATCTCCGTT | -0.171
30 | TAACACAGACACATATTCTGTG | 0.393
31 | TTGCTCTTCCATCTCCTCGCTG | -0.535
32 | TTTGTCTGCTAGCCTGCTCTTC | -1.15
33 | TATGTGTCTTGCCACTTCCTGT | -0.789

target: KIR2DL5B; assay: as above; conditions: shRNA

Row | Sequence | sensor-assay potency score (higher = more potent)
34 | TACATGTCAAATGAGCTCCTGG | -0.149
35 | TTTGTCTGTGTGAAAACGCAGT | -0.271
36 | TTGATCATCAGAGTCCTCCCTG | 0.731
37 | TTCTTTTTGTTGGAGCAGCAGC | -0.965
38 | TATCTGTTGGAGGTGCCTTGGG | -0.788
39 | AACTACTTGAAGAGTTTCCTGT | 0.126
40 | TTGTACAGACTGAAGATGGTAA | -0.188
